Assay outcomes from PubChem.
Sampled rows, rich in hits. Any-hit rate of the full collection: about 3.1%.
VDR inh: Inhibitors of the vitamin D receptor (VDR): qHTS; AID 504847, 2011; actives 0.93% (n = 400,000); Potency, µM, for the others: max response, negative = inhibition, hits mostly inhibitors; VDR-SRC2-3 peptide fluorescence polarization, 2 h; also: potency is read from the fitted curve at half-maximal effect; % is scaled to controls: 0 for no effect and ±100 for the full control effect
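FP read-out; VDR + SRC2-3 coactivator peptide; 23 nl compound by pintool; 2 h RT incubation; reagents held at 4 deg C, protected from light.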
TSHR antag: Antagonists of the Thyroid Stimulating Hormone Receptor: HTS campaign | Thyrotropin receptor (Homo sapiens), P16473 | TSHR-expressing cells, TSH-stimulated cAMP HTRF, 2 h; hits give low values | activity change, negative = inhibition, % at 11.5 µM | actives 0.2% (n = 330,000) | AID 504810, 2011;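 active = activity change below a set negative limit, meaning inhibition stronger than a set level, cut at about -70% in these data; inconclusive = activity change between two set negative limits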; also: % is scaled to controls: 0 for no effect and ±100 for the full control effect
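TSHR-expressing cells were treated with compounds, then stimulated with TSH at EC80 (4nM final) for 2 hours at 37 deg C. Cellular cAMP was measured by HTRF competition between lysate cAMP and cAMP-d2 for a cryptate-labelled anti-cAMP antibody.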
Vif-APOBEC3G blk: qHTS for Inhibitors of Vif-A3G Interactions: qHTS | DNA dC->dU-editing enzyme APOBEC-3G (Homo sapiens), Q9HC16 | HeLa A3G-eYFP + Vif (tagged APOBEC3G with the HIV-1 protein that degrades it), YFP fluorescence, overnight | Potency, µM (highest dose often 46.1 µM), without a hit: at the highest dose activity, negative = active, most hits filed as inhibitors | actives 0.076% (n = 410,000) | AID 602310, 2012; also: potency is read from the fitted curve at half-maximal effect; % is scaled to controls: 0 for no effect and ±100 for the full control effect; nearly all actives have a fitted effect of over 60% in size
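Read-out is eYFP fluorescence (Ex 488/Em 500-530) from Vif-expressing HeLa A3G-eYFP cells; more signal means A3G escaped Vif-mediated degradation. Cells plated overnight, compound pinned in, incubated overnight at 37 deg C.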
Vif-APOBEC3F blk: qHTS for Inhibitors of Vif-A3F Interactions: qHTS. HeLa A3F-eYFP + Vif (tagged APOBEC3F with the HIV-1 protein that degrades it), YFP fluorescence increase. Potency, µM (top dose mostly 46.1 µM), for the others: at the highest dose activity, negative = active. actives 0.2% (n = 390,000). AID 602313, 2012; also: potency is read from the fitted curve at half-maximal effect; % of control where 0% means no effect; nearly all actives have a fitted effect of over 65% in size
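Fluorescence increase (Ex 488/Em 500-530) after overnight compound treatment at 37 deg C flags inhibition of Vif-driven A3F-eYFP loss in stable HeLa A3F-eYFP/Vif cells seeded overnight beforehand.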
PLK1 PBD block: qHTS for Inhibitors of PLK1-PDB (polo-like kinase 1 - polo-box domain): Primary Screen; Serine/threonine-protein kinase PLK1 (Homo sapiens), P53350; Plk1 PBD binding of FITC phosphopeptide, fluorescence polarization; Potency, µM, inactives show max response, negative = inhibition, hits mostly inhibitors; actives 2.8% (n = 360,000); AID 720504, 2013; also: potency is read from the fitted curve at half-maximal effect; series mostly up to about 57 µM; % is scaled to controls: 0 for no effect and ±100 for the full control effect; nearly all actives have a fitted effect of over 65% in size
Starred values were filed as active, the others as inactive; u = inconclusive; x = no result shown. Unless noted, calls follow the shape of the dose curve; as a rule, active = well fitted curve in the direction sought with a large enough effect; inconclusive = small, poorly fitted or top-dose-only effect, or another doubt; inactive = no such curve, though single readings can be large; an effect the other way counts as inactive or inconclusive.

SMILES | VDR inh | TSHR antag | Vif-APOBEC3G blk | Vif-APOBEC3F blk | PLK1 PBD block
O=C(NCCc1nc2ccccc2n1CCOc1ccc(Cl)cc1)C1CCCCC1 | -7% | x | -7% | x | x
CCOc1ccc(C(=S)NC2CCCCC2)cc1 | -16% | -39 | -1% | 0% | 27µM*
NC(=O)NOCc1ccc(Cl)cc1Cl | -22% | -6 | -2% | 8% | 27µM*
CC(=O)Nc1ccc(S(=O)(=O)NN=Cc2ccc(Cl)c(Cl)c2)cc1 | -7% | x | 2% | 0% | -24%
Fc1ccc(Nc2ccnc(-c3ccc4c(c3)OCO4)n2)cc1 | 40µM* | x | x | x | x
CCOC(=O)c1c(NC(=O)COC(=O)CNC(=O)c2ccco2)sc(C)c1C | u | -11 | -24% | 1% | 3.4µM*
CCc1ccccc1NC(=O)N1CC(C)Sc2ccccc21 (stereo not drawn) | 7% | x | 2% | 0% | x
COc1ccccc1NS(=O)(=O)c1cc(NC(=O)c2cccs2)ccc1N1CCCCC1 | 8% | -4 | 0% | -20% | -7%
CCc1c(C)sc(NC(=O)C2CCCCC2C(=O)O)c1C(N)=O (stereo not drawn) | 79µM* | 8 | 0% | -2% | u
CCOc1ccccc1C(=O)N(Cc1ccco1)Cc1ccco1 | 13% | x | -2% | 3% | x
